{
  "source": "PubChem BioAssay AID504710",
  "about": "(Sanford-Burnham Center for Chemical Genomics, 2011)",
  "note": "Calls of active or inactive are those of the source.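 How the source made its calls: active means inhibition reaching about 16% in any single replicate (limit read from the data); inactive means the rest.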",
  "data": [
    {"target": "Hexokinase HKDC1 (Homo sapiens) (UniProt Q2TB90)", "sequence (Q2TB90 whole entry, looked up)": "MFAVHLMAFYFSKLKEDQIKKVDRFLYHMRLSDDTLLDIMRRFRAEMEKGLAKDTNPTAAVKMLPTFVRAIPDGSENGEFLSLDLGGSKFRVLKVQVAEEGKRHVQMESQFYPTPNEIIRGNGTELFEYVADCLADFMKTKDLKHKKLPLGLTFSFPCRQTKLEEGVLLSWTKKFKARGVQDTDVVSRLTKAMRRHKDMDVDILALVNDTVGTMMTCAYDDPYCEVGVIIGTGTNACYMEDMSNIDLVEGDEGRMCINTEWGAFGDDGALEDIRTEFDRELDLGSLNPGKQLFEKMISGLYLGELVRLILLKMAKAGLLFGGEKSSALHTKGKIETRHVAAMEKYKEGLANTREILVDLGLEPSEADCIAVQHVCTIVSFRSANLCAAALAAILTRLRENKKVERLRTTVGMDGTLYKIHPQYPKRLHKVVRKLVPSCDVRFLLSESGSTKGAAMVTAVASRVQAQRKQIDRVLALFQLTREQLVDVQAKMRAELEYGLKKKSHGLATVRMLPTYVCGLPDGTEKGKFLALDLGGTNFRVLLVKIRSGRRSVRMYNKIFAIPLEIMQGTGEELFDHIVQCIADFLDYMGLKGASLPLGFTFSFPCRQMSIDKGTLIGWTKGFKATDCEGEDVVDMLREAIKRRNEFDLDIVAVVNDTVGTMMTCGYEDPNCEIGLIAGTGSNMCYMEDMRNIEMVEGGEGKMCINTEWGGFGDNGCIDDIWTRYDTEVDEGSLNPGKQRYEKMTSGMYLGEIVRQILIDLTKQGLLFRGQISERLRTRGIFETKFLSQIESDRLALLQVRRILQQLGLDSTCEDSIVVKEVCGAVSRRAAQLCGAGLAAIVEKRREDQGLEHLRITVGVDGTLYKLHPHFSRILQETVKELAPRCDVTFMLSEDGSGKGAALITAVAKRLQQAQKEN", "test": "HKDC1 hexokinase inhibitors, confirmation, biochemical, single concentration (AID 504710)", "settings": "recombinant HKDC1, G6PDH/diaphorase/resazurin fluorescence; at 20 µM; stronger effect = higher value", "values": [
      {"smiles": "C=CCn1nc([N+](=O)[O-])nc1Sc1cccc2cccnc12", "inhibition": "-52.4% (inactive)"},
      {"smiles": "CC(NC(=O)c1sc2cc([N+](=O)[O-])ccc2c1Cl)C(C)(C)C", "note": "(configuration not stated)", "inhibition": "-39.3% (inactive)"},
      {"smiles": "NC1=C(Cl)C(=O)c2ccc(S(N)(=O)=O)cc2C1=O", "inhibition": "-42.9% (inactive)"},
      {"smiles": "COc1ccc(CN2C(=O)c3cccnc3C2O)cc1", "note": "(configuration not stated)", "inhibition": "35.8% (active)"},
      {"smiles": "COC1=CC(=O)C=C(OC)C1=O", "inhibition": "75.2% (active)"},
      {"smiles": "CC(=O)/C(=N\\Nc1ccc(Cl)cc1Cl)Sc1cccc2cccnc12", "inhibition": "-44.8% (inactive)"},
      {"smiles": "Cc1ccc(C)c(-n2nnnc2Sc2nnnn2-c2ccccc2)c1", "inhibition": "38.7% (active)"},
      {"smiles": "Clc1cccc(N=C2NN=C(c3ccc4c(c3)OCCO4)CS2)c1", "inhibition": "-99.6% (inactive)"},
      {"smiles": "COc1ncnc2c1oc1nc(C(C)C)c3c(c12)CC(C)(C)OC3", "inhibition": "43.5% (active)"},
      {"smiles": "CC(C)c1ccc(S(=O)(=O)/N=C2/C=C(Sc3ncn[nH]3)C(=O)c3ccccc32)cc1", "inhibition": "60.8% (active)"},
      {"smiles": "O=C(O)c1ccccc1-c1c2cc(I)c(=O)c(I)c-2oc2c(I)c(O)c(I)cc12", "inhibition": "43.5% (active)"},
      {"smiles": "O=C(NC1=C(NC2CCS(=O)(=O)C2)C(=O)c2ccccc2C1=O)c1ccccc1", "note": "(configuration not stated)", "inhibition": "68.9% (active)"},
      {"smiles": "Cc1[nH]c2ccccc2c1C1=CC(=O)C=CC1=O", "inhibition": "52.9% (active)"},
      {"smiles": "COc1ccc(S(=O)(=O)Nc2ccc(O)c3ccccc23)cc1", "inhibition": "51.2% (active)"},
      {"smiles": "CN(C)Cc1cc(O)c(CN(C)C)cc1O", "inhibition": "70.3% (active)"},
      {"smiles": "COc1ccc(-c2[nH]c(-c3ccc(SC)cc3)nc2SCC(=O)Nc2nccs2)cc1", "inhibition": "-36.1% (inactive)"},
      {"smiles": "Cc1cccc2c(N=NC(=O)c3ccc(NS(=O)(=O)c4cccs4)cc3)c(O)[nH]c12", "inhibition": "63.2% (active)"},
      {"smiles": "CCCc1nc2oc3c(NCC4CCCO4)ncnc3c2c2c1COC(C)(C)C2", "note": "(configuration not stated)", "inhibition": "28.9% (active)"},
      {"smiles": "COC(=O)c1c(NC(C)=O)sc(Cc2ccccc2)c1C", "inhibition": "-37.8% (inactive)"},
      {"smiles": "CCc1nc2c(c(=O)c3ccccc3n2C)c(=O)n1-c1ccc(F)cc1", "inhibition": "72.7% (active)"},
      {"smiles": "COc1ccccc1NC(=S)NN=C(C)c1ccccn1", "inhibition": "-61% (inactive)"},
      {"smiles": "Fc1ccc(N=C2NN=C(c3cc(F)ccc3F)CS2)cc1", "inhibition": "-132% (inactive)"},
      {"smiles": "CCCc1nc2oc3c(OC)ncnc3c2c2c1COC(C)(C)C2", "inhibition": "42.4% (active)"},
      {"smiles": "Cc1cc(C(F)F)n2ncc(C(=O)NCCc3ccc(Cl)cc3)c2n1", "inhibition": "36.2% (active)"},
      {"smiles": "O=C(O)[C@@H](c1ccccc1)N1Cc2ccccc2C1=O", "inhibition": "43.8% (active)"},
      {"smiles": "COC(=O)c1cc(C)nc2c1C(=O)C(=O)C=C2N1CCOCC1", "inhibition": "65.8% (active)"},
      {"smiles": "CCCCC(CC)CN=C(N)NC(N)=NCCCCCCN=C(N)NC(N)=NCC(CC)CCCC", "note": "(configuration not stated)", "inhibition": "45.9% (active)"},
      {"smiles": "CCN(CC)c1ccc2c(c1)oc(=O)c1c(Cl)cc(=O)oc12", "inhibition": "47.7% (active)"},
      {"smiles": "O=c1c2ccccc2nc(/C=C/c2cccnc2)n1Cc1ccccc1", "inhibition": "60.7% (active)"},
      {"smiles": "Cc1ccc(N=c2ssnc2Cl)cc1", "inhibition": "-43.7% (inactive)"},
      {"smiles": "CCOC(=O)c1c(C)[nH]c(C2=NNC(=Nc3ccccc3)SC2)c1C", "inhibition": "-141% (inactive)"},
      {"smiles": "Cc1ccc(S(=O)(=O)/N=C2/C=C(Sc3ncn[nH]3)C(=O)c3ccccc32)cc1", "inhibition": "63.3% (active)"},
      {"smiles": "Cc1ccc2oc(=O)c3cnn(CC(=O)N4CCCCCC4)c3c2c1", "inhibition": "-63.5% (inactive)"},
      {"smiles": "CCOC(=O)c1c(C)[nH]c(C2=NNC(=Nc3ccc(OCC)cc3)SC2)c1C", "inhibition": "-122% (inactive)"},
      {"smiles": "CCCCN(CCCC)C(=S)N/N=C/c1c(C)[nH]n(-c2ccccc2)c1=O", "inhibition": "-65% (inactive)"},
      {"smiles": "CCOC(=O)C1=C(Cc2ccc(F)cc2)C(=O)c2ccccc2C1=O", "inhibition": "59.2% (active)"},
      {"smiles": "CC(=O)NC1C(=O)N(CCN2CCOCC2)c2ccc(C)cc21", "note": "(configuration not stated)", "inhibition": "69.7% (active)"}
    ]}
  ]
}
